The text below walks through data of PubChem BioAssay.

Experiment [1] in a line: blockers of polyQ-driven CASP3 activation – cell-based (AID 1583). To be noted: polyglutamine-induced caspase-3 activation, cell assay; stronger effect = higher value;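 tested at 10 µM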.
Experiment [2] in a line: yeast 75Q aggregation reduction – 75Q-TubU reporter (AID 1593). Particulars: Yeast 75Q polyglutamine aggregation reporter.
Experiment [3] in a line: restoration of touch response, mutant HTT neurons – whole organism, C. elegans mechanosensory neurons, N-terminal huntingtin (AID 1599). To be noted: C. elegans polyQ-huntingtin mechanosensory neurons, stronger effect = higher value.
Experiment [4] can be described thus: blockers of cytochrome c efflux from mitochondria – biochemical, purified mitochondria (AID 1603).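 Further: mouse liver mitochondria challenged with calcium chloride; signal normalized to the plate average as 100%.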 To be noted: stronger effect = lower value.
Experiment [5] in a line: polyglutamine aggregate formation blockers (AID 1604). To be noted: polyglutamine-induced protein aggregation inhibition assay; stronger effect = higher value; tested at 2.5 µM.
The nature of experiment [6]: glutamate transport activators, MN-1 cells, MN-1 cell line (AID 1612).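 Further: tested at 1 µM final; 0% = mean of DMSO vehicle wells on each plate; positive means more glutamate uptake than control and negative means less.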 Particulars: MN-1 motor neuron cells, stronger effect = higher value.
Experiment [7] is described as follows: 75Q-TubH aggregate inhibition, S. cerevisiae, yeast (AID 1616). Particulars: S. cerevisiae 75Q-TubH polyglutamine aggregation suppression; stronger effect = higher value.
Experiment [8] is described as follows: compounds altering circadian rhythm period length – cell-based, LOPAC library, luminescence reporter (AID 2774; call rule not given here;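 further: values are relative to mean of DMSO wells on each plate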). Particulars: circadian reporter cells, at 7 µM, actives lie on both sides.
Experiment [9] deals with Hepatitis C virus NS3 helicase. The experiment is described as follows: blockers of NS3h binding to ssDNA – biochemical, fluorescence polarization, LOPAC1280 library, primary screen (AID 687035; in the data active means inhibition above about 37%). Particulars: Purified HCV NS3 helicase, Cy5-dT15 ssDNA binding fluorescence polarization; stronger effect = higher value; concentration not given here. (Polarisation of emitted light reports the rotation of a fluorescent probe.)

In experiment [10] the test system is Hepatitis C virus NS3 helicase. Kind of experiment: blockers of NS3h binding to DNA – biochemical, fluorescence polarization, NIH Clinical Collection, primary screen (AID 743270; call rule not given here). Particulars: NS3 helicase binding to Cy5-dT15 DNA, stronger effect = higher value, concentration not given here.
The target in experiment [11] is Single-stranded DNA-binding protein (Escherichia coli (strain K12)) (UniProt P0AGE0). Kind of experiment: SSB-ssDNA binding inhibitors – biochemical, fluorescence polarization, NIH Clinical Collection, counter-screen for HCV NS3 helicase inhibitor project (AID 743271; in the data active means inhibition above about 28%). Particulars: E. coli SSB-DNA binding, stronger effect = higher value, concentration not given here.
A short description of experiment [12]: compounds distorting NS3 helicase fluorescence signal – biochemical, NIH Clinical Collection, artefact control for HCV NS3 helicase inhibitor project (AID 743272; call rule not given here;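 further: HCV NS3 helicase with a Cy5 labelled single stranded DNA probe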). To be noted: fluorescence interference counterscreen, HCV NS3 helicase assay; stronger effect = lower value. (The purpose of a counterscreen is to sort out artefacts and off-target activity.)
The nature of experiment [13]: growth inhibition, single agents and combos, ICB984, cell-based, cisplatin or BGB combos, synergistic combos for chromothripsis tumors (AID 1671451; call rule not given here;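 further: cells exposed for 96 hours before readout; 0% = vehicle DMSO and 100% = killing by high DMSO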). Particulars: ICB984 medulloblastoma cells, drug combinations, stronger effect = higher value.
A further experiment has as its system F380Y. Kind of experiment: BK channel mutant inhibitors and activators – cell-based, U2OS BacMam, thallium flux, beta subunits, selectivity assay, profiling panel (AID 1259406).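 Further: initial slope of Thallos dye fluorescence rise after thallium is added; log ratio against the mean of 0.3% DMSO vehicle wells on the same plate.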 To be noted: U2OS BacMam BK variants, at 30 µM.
Another experiment concerns F380Y/beta2Delta. The experiment is described as above. Particulars: U2OS BacMam BK variants, at 30 µM.
In experiment [14] the target is Calcium-activated potassium channel subunit alpha-1 (Homo sapiens) + Leucine-rich repeat-containing protein 26 (Homo sapiens) (UniProt Q12791+Q2I0M4). The description is as above. To be noted: U2OS BacMam BK variants, F380Y/Slo1WT/gamma1, at 30 µM.
Chain of Calcium-activated potassium channel subunit alpha-1 (Homo sapiens) + Leucine-rich repeat-containing protein 26 (Homo sapiens) (Q2I0M4 whole entry, looked up, one chain of several): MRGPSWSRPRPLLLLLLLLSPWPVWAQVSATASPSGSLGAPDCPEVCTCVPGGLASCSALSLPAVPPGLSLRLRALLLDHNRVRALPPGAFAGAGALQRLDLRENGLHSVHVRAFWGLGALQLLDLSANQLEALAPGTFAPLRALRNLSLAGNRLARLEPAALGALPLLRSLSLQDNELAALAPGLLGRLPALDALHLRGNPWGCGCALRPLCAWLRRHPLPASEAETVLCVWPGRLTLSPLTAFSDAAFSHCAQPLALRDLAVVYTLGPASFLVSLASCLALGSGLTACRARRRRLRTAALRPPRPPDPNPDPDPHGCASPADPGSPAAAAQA
A further experiment relates to R275C. The description is as above. Particulars: U2OS BacMam BK variants, at 30 µM.
In a further experiment the test system is R275C/beta1. The description is as above. Particulars: U2OS BacMam BK variants, at 30 µM.
Another experiment has as its system R275C/beta2Delta. The experiment is described as above. To be noted: U2OS BacMam BK variants, at 30 µM.
The nature of experiment [15]: P. berghei load reduction in hepatocytes – cell-based, HepG2, luciferase luminescence, HepG2 viability, primary screen (AID 624349; in the data active means parasite load remaining mostly below about 12%, no sharp cut-off; inactive means mostly above about 10%;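 further: 100% = mean of DMSO negative control wells on the same plate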). Particulars: P. berghei liver stage in HepG2, luciferase luminescence, concentration not given here; parasite load remaining: stronger effect = lower value; viability: measured here: HepG2 viability without parasites.

A word on the inhibition: it is the relative decrease from the control value, in per cent. The term viability denotes a read-out of living cells in per cent, often relative to untreated cells.

The structures appear in SMILES notation. Several values for one entry are separate records, joined by “and”; a condition that tells them apart may be missing. Equal entries are not always repeated. For part of these data: Measured potencies and affinities stand elsewhere. Activity calls are given as the source filed them.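 How the source made its calls, unless noted: active means thallium flux through the channel raised or lowered by more than 3 SD from vehicle-only wells, actives on both sides; inactive means the rest.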

With `CCCC(CCC)C(=O)O`, the inhibition in experiment [1] was 28.5%; in experiment [9] it was 0% (inactive); in experiment [10], -1.36% (inactive); in experiment [11], -1.24% (inactive); in experiment [13] (BGB IC20 combo, at 0.005 µM) it was -9.77% and 11.3%; in [13] (BGB IC40 combo, at 0.005 µM) it was -20.4% and -26.6%. Further, the inhibition in experiment [13] (BGB IC40 combo, at 0.05 µM) is -15.7% and -0.427%; in [13] (at 0.5 µM), -27.6% (inactive) and -12.8% (inactive); in experiment [13] (cisplatin combo, at 0.05 µM), -18.9% and -4.04%; in experiment [13] (cisplatin combo, at 0.5 µM) it was -35.6% and -3.79%; in experiment [13] (cisplatin combo, at 5 µM), -25.9% and 4.77%; in [13] (measured here: 5 uM single agent, at 5 µM), -29.5% and -2.64%. Moreover, the score in experiment [2] was 1.39. In experiment [3], this compound gave a rescue above control of 2.58. For the same compound, in experiment [4], the cytochrome c release ratio stood at 0.86. For the same compound, in [5], the inhibition of aggregation came out at 40.9%. The glutamate uptake change in experiment [6] was -8.08%. The compound also yielded an aggregation suppression score in experiment [7] of 0.716. The period change in [8] was 0.1 h (inactive). Besides, in experiment [12], the fluorescence ratio was 0.99 (inactive). Besides, the log fold change Tl+ flux with F380Y was -0.0169 (inactive); in the experiment on F380Y/beta2Delta it was 0.0329 (inactive); in experiment [14] it was -0.023 (inactive); in the experiment with R275C, 0.0376 (inactive); in the experiment with R275C/beta1 it was -0.0394 (inactive); with R275C/beta2Delta it was 0.0234 (inactive).

As for `CC(C)OC(=O)C(C)(C)Oc1ccc(C(=O)c2ccc(Cl)cc2)cc1`, in [1], the inhibition was -9.13%. Further, the score in experiment [2] is -2.53. Also, the rescue above control in experiment [3] stood at 27.1. Moreover, the cytochrome c release ratio in experiment [4] was determined as 1.27. Moreover, the inhibition of aggregation in experiment [5] was 59%. Further, the glutamate uptake change in experiment [6] is -24.1%. In [7], this compound registered an aggregation suppression score of 0.0671. The period change in experiment [8] was 0.08 h (inactive). The log fold change Tl+ flux in the experiment on F380Y is -0.0417 (inactive); in the experiment with F380Y/beta2Delta, -0.0352 (inactive); in [14] it was -0.00437 (inactive); in the experiment on R275C, -0.0206 (inactive); in the experiment with R275C/beta1, -0.021 (inactive); in the experiment with R275C/beta2Delta, 0.00724 (inactive).

With `O=C(CCCN1CCC(O)(c2ccc(Cl)cc2)CC1)c1ccc(F)cc1`, the inhibition is -12.1% in experiment [1], -3% (inactive) in experiment [9], -12.4% (inactive) in [10] and 1.18% (inactive) in experiment [11]. The score in experiment [2] amounted to 1.43. In experiment [3], this compound registered a rescue above control of 27.6. For the same compound, in [4], the cytochrome c release ratio stood at 1.55. The compound also showed an inhibition of aggregation in [5] of 81.4%. Moreover, the glutamate uptake change in experiment [6] was determined as 6.85%. The same compound showed an aggregation suppression score in experiment [7] of 1.09. In addition, the period change in experiment [8] was 0.015 h (inactive). For the same compound, the fluorescence ratio in [12] was 0.89 (inactive). The log fold change Tl+ flux with F380Y was 0.00184 (inactive); in the experiment with F380Y/beta2Delta, 0.0376 (inactive); in experiment [14] it was -0.0288 (inactive); in the experiment with R275C, -0.231 (active); in the experiment on R275C/beta1, 0.104 (active); with R275C/beta2Delta, -0.165 (active).

Consider `COC(=O)C1=C(C)NC(C)=C(C(=O)OC)C1c1ccccc1[N+](=O)[O-]`, for which the inhibition in experiment [1] is 28.5%; in experiment [9] it was -1% (inactive); in experiment [10], -1.19% (inactive); in experiment [11] it was 1.44% (inactive). In [2], this compound registered a score of 0.82. Further, the rescue above control in experiment [3] turned out to be 8.1. In [4], the cytochrome c release ratio came to 0.98. Further, in [5], the inhibition of aggregation is 15.2%. In addition, the glutamate uptake change in experiment [6] was -6.86%. For the same compound, in [7], the aggregation suppression score was found to be 0.369. Moreover, in experiment [8], the period change is -0.175 h (inactive). For the same compound, in [12], the fluorescence ratio was 0.9 (inactive).

For the compound `COc1ccc2c(c1)C(=O)N(CCc1ccc(S(=O)(=O)NC(=O)NC3CCCCC3)cc1)C(=O)C2(C)C`, in experiment [15], the parasite load remaining is 128% (inactive) and the viability is 79.4%.

Turning to `CN(C)C(=O)C(CCN1CCC(O)(c2ccc(Cl)cc2)CC1)(c1ccccc1)c1ccccc1`, the inhibition in [1] is 18.5%; in experiment [9] it was -4% (inactive); in [10], -6.82% (inactive); in [11], -5.05% (inactive). This compound also gave a score in [2] of 1.94. Further, the rescue above control in experiment [3] stood at 1.56. The cytochrome c release ratio in [4] was 0.99. Also, in experiment [5], the inhibition of aggregation was 7.94%. Besides, the glutamate uptake change in [6] worked out at 44.5%. For the same compound, the aggregation suppression score in experiment [7] came to 1.13. Moreover, in [8], the period change was -0.235 h (inactive). For the same compound, the fluorescence ratio in experiment [12] was 1.01 (inactive). The log fold change Tl+ flux was 0.113 (active) in the experiment with F380Y; 0.103 (active) with F380Y/beta2Delta; -0.0267 (inactive) in experiment [14]; -0.645 (active) with R275C; 0.0279 (inactive) in the experiment on R275C/beta1; -0.504 (active) in the experiment on R275C/beta2Delta.

As to `CCCC(=O)Nc1ccc(OCC(O)CNC(C)C)c(C(C)=O)c1` (configuration not stated), the inhibition was -2.9% in experiment [1], -3.18% (inactive) in experiment [10] and -5.82% (inactive) in experiment [11]. In [2], the score was found to be 1.34. This compound also showed a rescue above control in experiment [3] of -8.24. In addition, in experiment [4], the cytochrome c release ratio came out at 0.94. In [5], the inhibition of aggregation is 0%. In experiment [6], the glutamate uptake change was -19.3%. Moreover, the aggregation suppression score in experiment [7] worked out at 1.28. Besides, the fluorescence ratio in experiment [12] is 1.03 (inactive). The log fold change Tl+ flux in the experiment with F380Y is -0.0134 (inactive); in the experiment with F380Y/beta2Delta it was -0.0305 (inactive); in experiment [14] it was 0.00552 (inactive); with R275C, -0.005 (inactive); in the experiment with R275C/beta1, -0.0201 (inactive); with R275C/beta2Delta, -0.0513 (inactive).

Consider `O=C(O)CCc1nc(-c2ccccc2)c(-c2ccccc2)o1`, for which the period change in experiment [8] was 0.145 h (inactive). The inhibition in [9] is -4% (inactive); in [10] it was 1.19% (inactive); in experiment [11], 2.21% (inactive). The fluorescence ratio in experiment [12] was 0.94 (inactive). For the same compound, the log fold change Tl+ flux with F380Y was 0.0468 (inactive); with F380Y/beta2Delta, 0.0584 (inactive); in experiment [14], 0.0291 (inactive); with R275C, -0.025 (inactive); in the experiment with R275C/beta1, 0.113 (active); in the experiment on R275C/beta2Delta it was 0.0648 (inactive).
